Bioassay records from PubChem BioAssay.
HCV inhibitor: HCV inhibition; Huh7.5.1 HCVcc-Cre infection, luciferase reporter, 44 h; Potency, µM (titrated, usually from 41.8 µM), usual class: inhibitors; actives 3.4% (n = 340,000); AID 651820
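Compounds are dispensed onto cells plated 4 h earlier at 1,000 per well, with HCVcc-Cre virus (about 0.5 moi) added next. Following 44 h of culture, luminescent signal is measured for 15 sec after 15 min with substrate at room temperature.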
Pf growth 48h: P. falciparum growth inhibition at 48 hours (one generation); AID 504832; P. falciparum luciferase growth in erythrocytes, 48 h; Potency, µM (top dose mostly 28.7 µM), usual class: inhibitors; actives 5.9% (n = 310,000)
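A one-generation exposure of luciferase-tagged malaria parasites in RPMI 1640/Albumax erythrocyte culture, 37 C and 5% CO2. Inhibition is inferred from decreased luminescence after adding detection reagent.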
VACV mCherry inh: inhibitors of vaccinia virus infection (mCherry reporter signal) | Vaccinia virus mCherry reporter infection, fluorescence | actives 0.63% (n = 310,000) | Potency, µM (series often up to 36.5 µM), usual class: inhibitors | AID 720579; calls by dose curve; tested in A549 cells; also: nearly all actives have a fitted effect of over 35% in size
NS1 inh: inhibitors of influenza NS1 protein function; Potency, µM (series often up to 46.1 µM); actives 0.4% (n = 270,000); calls by dose curve; also: actives are rising curves; nearly all actives have a fitted effect of over 50% in size
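Compounds were scored for reversing the slow growth caused by influenza A NS1 in S. cerevisiae, measured by optical density at 600 nm. Assay medium contained 2% galactose at pH 6.0; NS1-free yeast of the same strain were the positive control.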
VACV Venus inh: vaccinia inhibition (Venus reporter); Vaccinia virus Venus reporter expression, fluorescence; Potency, µM (top dose mostly 36.5 µM), most hits filed as inhibitors; actives 0.46% (n = 330,000); calls by dose curve; tested in A549 cells; also: nearly all actives have a fitted effect of over 30% in size
Pf growth 96h: P. falciparum growth inhibition at 96 hour, primary screen for plastid delayed-death inhibitors; P. falciparum luciferase reporter growth, 96 h; Potency, µM (titrated, usually from 28.7 µM), actives largely listed as inhibitors; actives 6.9% (n = 320,000)
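Compounds incubated with erythrocytes infected by luciferase-expressing P. falciparum (2% hematocrit, 0.05% parasitemia final) for 96 hours, 37 C in 5% CO2. Growth inhibition scored as decreased luciferase luminescence.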
Hits are given with their value; . = inactive; ? = inconclusive; / = no result shown; [ ] = dose if it differs, or a comment. In the library only some 11% were active in any assay of this set; here they are far more common. Unless noted, calls follow the shape of the dose curve; as a rule, active = well fitted inhibition curve with a large enough effect; inconclusive = small, poorly fitted or top-dose-only effect, or another doubt; inactive = no such curve, though single readings can be large or run the other way.

SMILES	HCV inhibitor	Pf growth 48h	VACV mCherry inh	NS1 inh	VACV Venus inh	Pf growth 96h
CC(=O)Oc1ccc(C2=Cc3ccc(OC(C)=O)cc3OC2C)cc1 (stereo not given)	?	/	10µM	/	.	/
CCCCCCCCO	.	.	.	/	.	?
O=C(COc1ccccc1)N1CCN(c2ccccc2)CC1	.	.	.	.	.	.
C=CCC1(C#N)C(SC)=NC2=C(C(=O)CC(C)(C)C2)C1c1ccc(Br)cc1 (stereo not given)	.	2.9µM	.	.	.	?
Cc1ccc(CNC(=O)CN(C)S(=O)(=O)c2ccc3c(c2)n(C)c(=O)c(=O)n3C)cc1	.	.	/	.	/	?
Cc1cc(C)c(NC(=O)c2cc(C(=O)O)ccc2C(=O)O)c([N+](=O)[O-])c1	.	.	.	/	.	2.3µM
CCO/C=C/C(=O)N(C)CCC#N	.	.	/	.	.	11.7µM
Cc1ccc(S(=O)(=O)/N=C(/c2ccccc2)N2CCOCC2)c(C)c1	.	.[1.15 µM]	.	.	.	5.9µM
CC(C)c1nnc(-c2ccc(Cl)cc2)c(N(C)C)n1	.	?	/	.	/	9.3µM
Cc1cc(C)cc(Oc2nc(-c3ccccc3)cc(C)c2S(C)(=O)=O)c1	?	/	/	?	.	?
O=c1c2c(-c3ccc([N+](=O)[O-])cc3)csc2nc2n1CCC2	.	.	/	.	.	.
COc1ccc(-n2nnnc2SCC(=O)Nc2ccccc2N2CCOCC2)cc1	.	?	.	.	.	.
COc1cc2c(cc1OC)C(c1cccs1)N(C(=O)c1ccc(S(=O)(=O)N(C)C)cc1)CC2 (stereo not given)	?	10.4µM	/	.	/	13.1µM
Cc1ccccc1-n1ncc2c(SCC(=O)NCc3cccs3)ncnc21	22µM	.	.	?	?	5.2µM
CSc1ccc(CN2CCN(CCC(C)C)C(CCO)C2)cc1 (stereo not given)	?	?	/	.	/	.
O=C(NNS(=O)(=O)c1ccc(Br)cc1)c1ccncc1	.	.	.	.	.	.
O=C(Nc1c(-c2ccccc2)[nH][nH]c1=O)c1ccc2ccccc2c1	/	/	?	/	.	/
O=C(NCCCCc1ccccc1)C12CN(Cc3ccccc3)CC1C(c1ccc([N+](=O)[O-])cc1)=NO2 (stereo not given)	?	13µM	?	.	.	?
COc1ccccc1N1CCN(C(=O)C2CCC(Cn3c(=S)[nH]c4ccccc4c3=O)CC2)CC1 (stereo not given)	?	10µM	/	.	/	.
COc1cc(/C=C2\SC(=S)N(Nc3ccccc3)C2=O)ccc1O	.	.	.	.	.	.
COc1ccc(Cn2c(-c3ccco3)nc3c(c(=O)c4ccccc4n3C)c2=O)cc1	?	.	/	.	/	.
CC1CC(C)C(=O)[C@H](C(O)CC2CC(=O)NC(=O)C2)C1 (stereo not given in full)	/	/	2µM	/	0.891µM	/
c1ccc2[nH]c(CCCc3nc4ccccc4[nH]3)nc2c1	.	?	.	.	.	13.1µM
COc1ccc2c(c1)[C@@]13CCC=C[C@H]1[C@@H](C2)NCC3	.	12µM	.	/	.	.
CC(C)(C)c1ccc(OCCCC(=O)NNC(=O)c2ccccc2O)cc1	?	?	14µM	/	?	?
SMILES	HCV inhibitor	Pf growth 48h	VACV mCherry inh	NS1 inh	VACV Venus inh	Pf growth 96h
COc1ccc(OC)c(CN2CCN(Cc3cccc4ccccc34)CC2)c1	?	?	.	/	.	.
O=C(NN1CCN(Cc2ccccc2)CC1)c1ccc(Cl)cc1	.	.	.	.	.	.
COc1ccc(C2=NN(c3ccccc3)C(c3ccc(OC)c(OC)c3)C2)cc1 (stereo not given)	.	.	/	?	/	?
Cc1c(C2Nc3ccccc3NC3=C2C(=O)CC(C)(C)C3)cnn1C (stereo not given)	.	?	.	.	.	5.9µM
COc1cccc(Sc2nc(-c3ccccc3)ncc2S(C)(=O)=O)c1	.	/	/	.	/	9.28µM
Cc1ccc(C)c(N2CCN(S(=O)(=O)c3ccc4c(c3)CC(=O)N4C)CC2)c1	.	8.3µM	.	.	.	.
CC(=O)n1cc([C@@H]2C=C(C(=O)NCc3ccccc3)O[C@H](OCc3ccc(CO)cc3)C2)c2ccccc21	?	11.7µM	?	.	.	5.22µM
C[C@H]1C[C@@H](C)C(=O)[C@@H]([C@H](O)CC2CC(=O)NC(=O)C2)C1	?	0.0329µM	0.316µM	.	0.316µM	?
CCCCNC(=O)C1(C)CCN1C(=O)c1ccc(F)c(C)c1 (stereo not given)	/	/	.	/	.	/
CCCCNc1nc2c(c(=O)n(Cc3ccc(Cl)c(Cl)c3)c(=O)n2C)n1C	/	/	.	/	.	/
